Data from PubChem BioAssay (NCI).
This is part of a sample that, as a whole, favours compounds with a hit. Of some 83,000 tested, about 20% had one in any assay.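 Plates (96-well) were seeded with cells, treated with compound at one concentration, and incubated for 48 hours before percent growth was determined.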 Unmarked numbers belong to inactive results. Active and inactive are the calls of the source. Rule for the calls: active = growth percent below 10; inactive = the rest.

Columns and labels:
Test in all cases: NCI-60 one-dose screen, 48 h (100 = growth as untreated, 0 = no growth, -100 = all killed)
Conditions in all cases: 10 µM
SR leukemia = test system: SR leukemia
RPMI-8226 leukemia = test system: RPMI-8226 leukemia
OVCAR-8 ovarian = test system: OVCAR-8 ovarian
OVCAR-4 ovarian = test system: OVCAR-4 ovarian
SK-OV-3 ovarian = test system: SK-OV-3 ovarian
OVCAR-3 ovarian = test system: OVCAR-3 ovarian
HS 578T breast = test system: HS 578T breast
NCI/ADR-RES ovarian = test system: NCI/ADR-RES ovarian
T-47D breast = test system: T-47D breast
BT-549 breast = test system: BT-549 breast
MDA-MB-435 melanoma = test system: MDA-MB-435 melanoma
SW-620 colon = test system: SW-620 colon
MCF7 breast = test system: MCF7 breast
HCT-116 colon = test system: HCT-116 colon
HCC-2998 colon = test system: HCC-2998 colon
KM12 colon = test system: KM12 colon
IGROV1 ovarian = test system: IGROV1 ovarian
OVCAR-5 ovarian = test system: OVCAR-5 ovarian

Row | SMILES | growth (SR leukemia) | growth (RPMI-8226 leukemia) | growth (OVCAR-8 ovarian) [%] | growth (OVCAR-4 ovarian) | growth (SK-OV-3 ovarian) [%] | growth (OVCAR-3 ovarian) | growth (HS 578T breast) [%] | growth (NCI/ADR-RES ovarian) [%] | growth (T-47D breast) [%] | growth (BT-549 breast) [%] | growth (MDA-MB-435 melanoma) | growth (SW-620 colon) | growth (MCF7 breast) | growth (HCT-116 colon) | growth (HCC-2998 colon) [%] | growth (KM12 colon) [%] | growth (IGROV1 ovarian) [%] | growth (OVCAR-5 ovarian) [%]
1 | CCN(CC)CCCC(C)Nc1c2ccc(Cl)cc2nc2ccc(OC)cc12 (stereo not given) | 0.997% (active) | -6.19% (active) | 16.6 | -7.7% (active) | 39.3 | 31% | 57.4 | 31.9 | 14 | 56.2 | -18.9% (active) | -19.1% (active) | -11.6% (active) | 12.3% | 15.3 | 22.1 |  | 
2 | COc1cc(-c2nn(-c3cccc(NC(=O)CN4CCOCC4)c3)cc2-c2cccnc2)ccc1Cl | 37.3% | 60.5% | 76.4 | 101% | 95.8 | 77.2% | 76.3 | 59 | 72.2 | 62.2 | 6.77% (active) | 62.2% | 62.4% | 82.7% |  | 71.9 | 79.6 | 
3 | CNC(=O)c1cc(Oc2ccc3c(c2)sc2nc(-c4ccc(NC(=O)Nc5ccc(Cl)c(C(F)(F)F)c5)cc4)cn23)ccn1 | 55.5% | 76.1% | 104 | 80.3% | 93.1 | 86.9% | 71.7 | 89.9 | 19.4 | 75.7 | 91.1% | 103% | 82.6% | 73.2% | 102 | 83.5 | 78 | 
4 | Cc1cc(SCc2ccccc2)nc(N)n1 | 106% | 105% | 105 |  | 108 | 123% | 111 | 105 |  | 89.3 | 99.2% | 105% | 93.8% | 102% |  | 115 |  | 
5 | COc1ccc(/C=c2\sc3n(c2=O)C(c2cc(OC)c(OC)c(OC)c2)C=C(c2ccc(OC)c(OC)c2)N=3)cc1OC (stereo not given) | 91.5% | 63.7% | 98.8 |  | 108 | 103% | 90.8 | 97.5 |  | 88.5 | 86.1% | 109% | 86.2% | 89.4% | 106 | 95.8 |  | 
6 | C[C@]12CC[C@@H]3c4ccc(O)cc4CC[C@H]3[C@@H]1CC[C@@H]2NS(=O)(=O)c1ccc(C(F)(F)F)cc1 | 18.9% | 34.8% | 57 | 49.1% | 86.6 | 35.4% | 72.7 | 53 | 25 | 59 | 22.3% | 69.7% | 2.42% (active) | 18.5% | 60.4 | 47.5 | 30.5 | 
7 | O=C1C=C(Nc2cccc(Br)c2)c2ccccc2C1=O | 56.8% | 63.1% | 69.5 | 77.6% | 25.7 | 38.9% | 38.5 | 71.1 | 102 | 14.7 | -25.2% (active) | 29.7% | 21% | 52% | 75.5 | 32.6 |  | 
8 | Cn1c2ccccc2c2c3[nH][nH]c(=O)c3c3c4ccccc4[nH]c3c21 | -12.1% (active) |  | 33.1 | 51.3% | 13.2 | 2.46% (active) | 41 | 68.5 | 42.9 | 20.5 | 23.6% | 20.7% | 5.82% (active) | -52.8% (active) | 26.5 |  | 11 | 62.6
9 | CCn1cc(C(=O)O)c(=O)c2cc(F)c(N3CCNCC3)cc21 | 100% | 104% | 97 | 111% | 113 | 114% | 111 | 110 | 124 | 110 | 107% | 103% | 107% |  | 110 | 103 |  | 
